# Measurements as given in ChEMBL document CHEMBL4296182, “CO-ADD screening of NIH NCI Diversity Set V”.
# For part of these data: Measured potencies and affinities stand elsewhere.
# Key:
# Staphylococcus aureus = assay: Antibacterial activity against Staphylococcus aureus MRSA ATCC 43300 (CO-ADD:GP_020); MIC in CAMBH media using NBS plates, by Resazurin F(560/590); assay type: functional; conditions: Concentration 20 uM, ASSAY_TEST Inhibition of Bacterial Growth, detection method Resazurin, Fluorescence (ex560/em590), MEDIA CAMHB, plate type 384well, CORNING #3640, time 18 hr
# Acinetobacter baumannii = assay: Antibacterial activity against Acinetobacter baumannii ATCC 19606 (CO-ADD:GN_034); MIC in CAMBH media using NBS plates, by Resazurin F(560/590); assay type: functional; conditions: Concentration 20 uM, ASSAY_TEST Inhibition of Bacterial Growth, detection method Resazurin, Fluorescence (ex560/em590), MEDIA CAMHB, plate type 384well, CORNING #3640, time 18 hr
# Escherichia coli = assay: Antibacterial activity against Escherichia coli ATCC 25922 (CO-ADD:GN_001); MIC in CAMBH media using NBS plates, by Resazurin F(560/590); assay type: functional; conditions: Concentration 20 uM, ASSAY_TEST Inhibition of Bacterial Growth, detection method Resazurin, Fluorescence (ex560/em590), MEDIA CAMHB, plate type 384well, CORNING #3640, time 18 hr
# Klebsiella pneumoniae = conditions: Concentration 20 uM; ASSAY_TEST Inhibition of Bacterial Growth; detection method Absorption (OD600); MEDIA CAMHB; plate type 384well; NBS; CORNING #3640; time 18 hr
# Candida albicans = conditions: 20 µM
# Cryptococcus neoformans = conditions: Concentration 20 uM; ASSAY_TEST Inhibition of Fungal Growth; detection method Resazurin; Absorption (OD600-OD570); plate type 384well; NBS; CORNING #3640
Compound,Inhibition (Staphylococcus aureus),Inhibition (Acinetobacter baumannii),Inhibition (Escherichia coli),Inhibition (Klebsiella pneumoniae),Inhibition (Candida albicans),Inhibition (Cryptococcus neoformans)
COC(=O)c1c[n+]([O-])ccc1OC,-9.06%,-1.68%,-4.59%,7.09%,-2.55%,-2.93%
O=C(Nc1ccc(Cl)cc1)Nc1cccc2nsnc12,6.14%,9.14%,-11.2%,5.1%,11.3%,-2.68%
NC(=O)c1ccc(Oc2ccc(C(N)=O)cc2)cc1,7.05%,9.37%,0.31%,15.83%,-0.45%,-7.62%
CCn1c2ccccc2c2c3ncc4cccn4c3ccc21,-13.6%,-8.64%,1.37%,9.08%,32.4%,-7.68%
Cc1nc2[nH]c(=O)n(O)c(=O)c2s1,4.12%,-18.15%,5.04%,12.49%,3.41%,-6.64%
COc1ccc(/N=N/c2c(N)n[nH]c2N)cc1,9.98%,-10.61%,6.79%,12.54%,3.82%,-6.57%
COc1ccc(Nc2cc(C)nc(N)n2)cc1,-7.83%,-5.29%,-4.32%,2.7%,1.31%,-3.23%
C=CCOCCN(CC)CC,-2.28%,-4.48%,-9.5%,7.56%,2.62%,15.03%
NC1=C2C(=O)c3ccccc3C(=O)C2=C(N)CC1,-13.27%,1.08%,-5.53%,8.56%,22.9%,-5.51%
CCCN(CCC)CC(=O)N1CC(=O)Nc2ccccc21,-18.07%,-3.41%,-10.49%,8.75%,3.75%,-3.68%
CC(=O)[C@@]1(O)[C@H](C)C[C@H]2[C@@H]3C=C(C)C4=Cc5c(cnn5-c5ccccc5)C[C@]4(C)[C@H]3[C@@H](O)C[C@@]21C,3.25%,-8.97%,7.95%,0.96%,4.25%,-3.62%
Cc1cc(-c2ccc(N3C(=O)CC4(CCCC4)C3=O)c(C)c2)ccc1N1C(=O)CC2(CCCC2)C1=O,2.65%,-13.47%,9.87%,-0.13%,4.32%,-5.08%
CCCc1nc(NC(=O)c2ccccc2)nc(NC(=O)c2ccccc2)n1,-10.01%,-7.86%,8.74%,10.41%,3.97%,-9.1%
CC(=O)c1cc(O)c2ccccc2c1O,4.01%,-14.11%,0.42%,7.57%,24.1%,6.09%
COc1ccc2c3c([nH]c2c1)[C@H]1C[C@H]2[C@H](C[C@@H](O)[C@H](OC)[C@H]2CO)CN1CC3,17.92%,7.85%,-1.49%,7.11%,-0.63%,-8.29%
N#Cc1cnn2ccn(C3OC(CO)C(O)C3O)c12 (stereo not drawn),2.98%,-3.63%,8.76%,13.94%,4.75%,-11.71%
OCCCCc1nccc2c1[nH]c1ccccc12,-6.35%,-7.04%,-1.94%,-0.62%,2.78%,-8.33%
Cc1c(Cl)cccc1NC(=O)CC1Sc2ccccc2NC1=O (stereo not drawn),7.76%,13.12%,-17.77%,3.05%,8.03%,45.43%
COC(=O)c1cncc(C)c1,18.5%,-13.2%,14.23%,15.45%,0.39%,-1.27%
COC(=O)c1cc(C)c(C)cc1NC1OC(CO)C(O)C1O (stereo not drawn),-3.53%,7.51%,-12.77%,12.31%,6.05%,-3.92%
CCOC(=O)c1c(C)nc(C)c(C(=O)OCC)c1-c1ccc(OC)cc1,0.94%,2.04%,-21.92%,2.6%,6.74%,19.28%
C=CCNC(=S)N1CCN(c2ccccc2Cl)CC1,6.69%,9.34%,-14.86%,17.35%,32.7%,-0.57%
Cc1ccc([N+](=O)[O-])cc1NC(=O)Nc1ccc(S(N)(=O)=O)cc1,2.59%,7.91%,0%,0.38%,-0.57%,-7.76%
Nc1ccc(-c2nc3nc(N)nc(N)c3nc2-c2ccc(N)cc2)cc1,11.99%,-8.41%,-0.05%,5.53%,0.39%,-7.52%

Compound,Inhibition (Staphylococcus aureus),Inhibition (Acinetobacter baumannii),Inhibition (Escherichia coli),Inhibition (Klebsiella pneumoniae),Inhibition (Candida albicans),Inhibition (Cryptococcus neoformans)
O=S(=O)(O)c1ccc2c(c1)C(C(Cl)(Cl)Cl)OC(C(Cl)(Cl)Cl)O2 (stereo not drawn),10.71%,-8.34%,18.82%,1.9%,-0.48%,-7.32%
CC1=CC2C(C(O)CC3(C)C2CC(C)C32OCOC23COCO3)C2(C)C/C(=C/O)C(=O)C=C12 (stereo not drawn),18.36%,-11.09%,9.35%,4.64%,15.1%,-16.69%
CCOC(=O)C1=C(N)N=C(N)C1=Nc1ccc(OC)cc1,10.45%,-11.35%,6.73%,4.94%,-1.95%,-7.84%
c1ccc(-c2nc3ccccc3s2)nc1,11.77%,-14.54%,6.85%,18.93%,0.91%,-15.52%
c1ccc2c(c1)-c1cccc3cncc-2c13,1.08%,-2.19%,3.18%,7.94%,12.2%,-10.41%
Oc1nc2[nH]c(Cl)nc(Cl)c-2n1,12.09%,-10.58%,13.78%,9.63%,-2.33%,-19.04%
O=[N+]([O-])c1ccc(NN=C(c2ccccc2)c2ccccc2)nc1,5.39%,-2.58%,13.19%,5.05%,3.51%,-2.84%
c1ccc2c(c1)Oc1cccc3cccc-2c13,13.84%,-15.64%,12.26%,8.47%,7.02%,-13.12%
NC(=O)c1ccccc1NC(=O)COc1ccc(Cl)cc1,16.24%,7.59%,9.93%,7.02%,1.18%,-8.55%
c1cc(-n2nnc3cnccc32)ccn1,13.16%,-18.41%,12.03%,-0.91%,-1.34%,-8.76%
CCOC(=O)c1nc(O)c2c3c(sc2n1)CCCC3,16.28%,-13.3%,15.58%,5.02%,10%,-8.42%
C[C@H](CCC(=O)O)[C@H]1CC[C@@]2(C)[C@@H]3C(=O)C[C@H]4C(C)(C)[C@@H](O)CC[C@]4(C)[C@H]3C(=O)C[C@]12C,2.14%,-2.92%,-3.17%,11.41%,-2.24%,-2.42%
Cc1nc([C@H]2CC[C@H]3[C@@H]4CCC5=CC(=O)CC[C@]5(C)[C@H]4CC[C@]23C)cs1,4.31%,15.21%,6.81%,9.22%,2.4%,-7.32%
CCOC(CNCc1cc(C)c2[nH]c3ccccc3c2c1C)OCC,11.65%,-1.22%,3.76%,8.4%,1.3%,-11.65%
Cc1c(O)ccc2c(O)c(NC(=O)c3ccc4c(c3)CCC(C)(C)O4)c(=O)oc12 [CYCLONOVOBIOCIC ACID],10.86%,10.56%,-1.41%,4.57%,4.26%,-3.84%
N#CC1=CC2CN(Cc3ccccc3)C1C1C(=O)N(c3ccccc3)C(=O)C21 (stereo not drawn),-0.51%,3.07%,-13.61%,5.72%,9.06%,18.01%
Cc1cc2cc3c(=O)[nH]c(=O)cc-3n(CC(O)C(O)C(O)CO)c2cc1C (stereo not drawn),10.31%,8.52%,-0.29%,10.28%,-1.58%,-7.62%
O=C(O)C(c1ccccc1)C1(O)CCCCC1 (stereo not drawn),4.6%,-11.34%,11.15%,5.64%,0.92%,-11.66%
CSc1nc2nc(C(O)c3ccccc3)nc-2c[nH]1 (stereo not drawn),9.64%,6.4%,-14.24%,16.25%,8.94%,28.87%
CCCCNc1nc(N)ncc1[N+](=O)[O-],5.28%,-8.97%,14%,10.57%,8.4%,-15.62%
CC1(C)C2CCC(CN=C(N)CSS(=O)(=O)O)C1C2 (stereo not drawn),18.41%,14.08%,1.93%,19.04%,-2.77%,-13.54%
O=C(O)CCN1c2ccccc2Sc2ccccc21,8.2%,-9.93%,16.66%,14.48%,16.7%,-15.83%
CN1CCN(C2=NCCO2)CC1,4.85%,-15.45%,15.25%,13.16%,3.03%,6.31%
C=CCOc1ccc(S(C)(=O)=O)cc1,-0.52%,-11.44%,7.79%,4.92%,1.73%,-10.45%
